# From PubChem BioAssay AID1159580 (chemical genetic matrix, 2015)
# Values joined by “and” are separate entries in the source; they are usually repeats but may differ in a detail not shown here. Identical values can stand only once. Screen size: about 5,500 compounds; about 2,000 (36%) were called active. Another 18% or so got no clear call; they are omitted. This is one part of the list. Unmarked numbers belong to inactive results. Cut-off read from the data, not from the text of the source: active = normalized growth mostly below about 0.91 (no sharp cut-off); inconclusive = no clear call, values can overlap the other calls; inactive = mostly above about 0.92.
# Assay: chemical genetic growth profiling, strain panel (AID 1159580);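 note: tested at 20 µM; growth read once vehicle control cultures reached saturation at 30 °C; 1 = growth at the plate median or of vehicle wells; lower values mean less growth of the strain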
# Conditions: S. cerevisiae deletion strains, growth OD
structure (smiles),measurement,setting,value
COc1ccc(C(=O)CC(=O)c2ccc(C(C)(C)C)cc2)cc1,normalized growth,"locus YAL013W, strain DEP1, hits give low values",0.998
same,normalized growth,"locus YAL021C, strain ccr4, hits give low values",0.999
same,normalized growth,"locus YAL026C, strain drs2, hits give low values",0.996
same,normalized growth,"locus YAL030W, strain snc1, hits give low values",0.993
same,normalized growth,"locus YBL061C, strain skt5, hits give low values",0.99
same,normalized growth,"locus YBR009C, strain hhf1, hits give low values",0.976
same,normalized growth,"locus YBR021W, strain FUR4, hits give low values",0.979
same,normalized growth,"locus YBR023C, strain chs3, hits give low values",0.987
same,normalized growth,"locus YBR171W, strain sec66, hits give low values",1.03
same,normalized growth,"locus YBR229C, strain ROT2, hits give low values",0.997
same,normalized growth,"locus YBR231C, strain swc5, hits give low values",0.997
same,normalized growth,"locus YBR279W, strain paf1, hits give low values",0.991
same,normalized growth,"locus YCL011C, strain gbp2, hits give low values",0.995
same,normalized growth,"locus YCL016C, strain dcc1, hits give low values",0.984
same,normalized growth,"locus YCL029C, strain bik1, hits give low values",1.01
same,normalized growth,"locus YCL069W, strain vba3, hits give low values",0.993
same,normalized growth,"locus YCR088W, strain abp1, hits give low values",0.99
same,normalized growth,"locus YDL005C, strain med2, hits give low values",0.983
same,normalized growth,"locus YDL035C, strain GPR1, hits give low values",0.954
same,normalized growth,"locus YDL040C, strain nat1, hits give low values",0.98
same,normalized growth,"locus YDL074C, strain BRE1, hits give low values",0.933
same,normalized growth,"locus YDL101C, strain DUN1, hits give low values",0.99
same,normalized growth,"locus YDL134C, strain PPH21, hits give low values",1.01
same,normalized growth,"locus YDL185W, strain tfp1, hits give low values",1
same,normalized growth,"locus YDL192W, strain arf1, hits give low values",1
same,normalized growth,"locus YDR001C, strain nth1, hits give low values",0.995
same,normalized growth,"locus YDR069C, strain doa4, hits give low values",0.989
same,normalized growth,"locus YDR101C, strain arx1, hits give low values",1
same,normalized growth,"locus YDR137W, strain rgp1, hits give low values",0.918
same,normalized growth,"locus YDR150W, strain NUM1, hits give low values",0.999
same,normalized growth,"locus YDR159W, strain sac3, hits give low values",1.01
same,normalized growth,"locus YDR162C, strain NBP2, hits give low values",0.851
same,normalized growth,"locus YDR195W, strain ref2",1.01
same,normalized growth,"locus YDR297W, strain sur2, hits give low values",1
same,normalized growth,"locus YDR318W, strain mcm21, hits give low values",0.994
same,normalized growth,"locus YDR334W, strain swr1, hits give low values",1.02
same,normalized growth,"locus YDR335W, strain msn5, hits give low values",1
same,normalized growth,"locus YDR388W, hits give low values",1.01
same,normalized growth,"locus YDR392W, strain spt3, hits give low values",1.02
same,normalized growth,"locus YDR502C, strain sam2, hits give low values",1.01
same,normalized growth,"locus YEL003W, strain gim4, hits give low values",0.992
same,normalized growth,"locus YEL037C, strain rad23, hits give low values",0.992
same,normalized growth,"locus YEL061C, strain CIN8 (second series), hits give low values",0.976
same,normalized growth,"locus YEL061C, strain CIN8, hits give low values",0.96
same,normalized growth,"locus YER015W, strain faa2, hits give low values",0.997
same,normalized growth,"locus YER016W, strain bim1, hits give low values",0.983
same,normalized growth,"locus YER110C, hits give low values",1.01
same,normalized growth,"locus YER111C, strain swi4, hits give low values",0.995
same,normalized growth,"locus YER155C, strain BEM2 (second series), hits give low values",1.01
same,normalized growth,"locus YER155C, strain BEM2, hits give low values",0.94
same,normalized growth,"locus YER167W, strain BCK2, hits give low values",0.987
same,normalized growth,"locus YFR010W, strain ubp6, hits give low values",1
same,normalized growth,"locus YGL078C, strain dbp3, hits give low values",0.996
same,normalized growth,"locus YGL086W, strain mad1, hits give low values",0.991
same,normalized growth,"locus YGL167C, strain pmr1, hits give low values",0.982
same,normalized growth,"locus YGL173C, strain kem1, hits give low values",0.989
same,normalized growth,"locus YGL227W, strain vid30, hits give low values",0.982
same,normalized growth,"locus YGL240W, strain doc1, hits give low values",0.986
same,normalized growth,"locus YGL248W, strain PDE1, hits give low values",0.986
same,normalized growth,"locus YGL253W, strain hxk2, hits give low values",0.99
same,normalized growth,"locus YGR078C, strain PAC10, hits give low values",0.931
same,normalized growth,"locus YGR135W, strain pre9, hits give low values",0.997
same,normalized growth,"locus YGR229C, strain SMI1, hits give low values",0.83
same,normalized growth,"locus YGR252W, strain gcn5, hits give low values",1.02
same,normalized growth,"locus YHR013C, strain ard1, hits give low values",0.945
same,normalized growth,"locus YHR027C, strain rpn1, hits give low values",0.992
same,normalized growth,"locus YHR030C, strain SLT2, hits give low values",0.929 and 0.981
same,normalized growth,"locus YHR079C, strain IRE1 (second series), hits give low values",1
same,normalized growth,"locus YHR079C, strain IRE1, hits give low values",0.984
same,normalized growth,"locus YHR094C, strain hxt1, hits give low values",1
same,normalized growth,"locus YHR129C, strain ARP1, hits give low values",1
same,normalized growth,"locus YHR142W, strain chs7, hits give low values",0.956
same,normalized growth,"locus YHR200W, strain rpn10, hits give low values",1
same,normalized growth,"locus YIL066C, strain RNR3, hits give low values",0.992
same,normalized growth,"locus YIL073C, strain SPO22, hits give low values",0.872
same,normalized growth,"locus YIL125W, strain kgd1, hits give low values",0.993
same,normalized growth,"locus YIR030C, strain dcg1, hits give low values",0.998
same,normalized growth,"locus YJL092W, strain hpr5, hits give low values",0.993
same,normalized growth,"locus YJL095W, strain BCK1 (second series), hits give low values",0.967
same,normalized growth,"locus YJL095W, strain BCK1, hits give low values",0.958 and 0.995
same,normalized growth,"locus YJL115W, strain asf1, hits give low values",1.01
same,normalized growth,"locus YJL129C, strain trk1, hits give low values",0.918
same,normalized growth,"locus YJL134W, strain LCB3, hits give low values",1
same,normalized growth,"locus YJL154C, strain vps35, hits give low values",0.993
same,normalized growth,"locus YJL164C, strain tpk1, hits give low values",0.913 (active)
same,normalized growth,"locus YJL166W, strain qcr8, hits give low values",0.976
same,normalized growth,"locus YJL168C, strain set2, hits give low values",1
same,normalized growth,"locus YJL187C, strain SWE1 (second series), hits give low values",1.01
same,normalized growth,"locus YJL187C, strain SWE1, hits give low values",1
same,normalized growth,"locus YJR043C, strain POL32, hits give low values",1
same,normalized growth,"locus YJR066W, strain TOR1, hits give low values",0.97
